Laboratory results taken from PubChem BioAssay (NCI).
This is part of a sample that, as a whole, favours compounds with a hit. Of some 83,000 tested, about 20% had one in any assay.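 Values shown are percent growth following 48 h exposure of cells in 96-well plates to a single concentration of compound; below 10 was considered active.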 Active and inactive are the calls of the source.

Assays:
Experiment in all cases: NCI-60 one-dose screen, 48 h (100 = growth as untreated, 0 = no growth, -100 = all killed)
Settings in all cases: 10 µM unless noted
[1] = system: SK-MEL-2 melanoma
[2] = system: EKVX NSCLC
[3] = system: SN12C renal
[4] = system: UO-31 renal
[5] = system: ACHN renal
[6] = system: CAKI-1 renal
[7] = system: A498 renal
[8] = system: CCRF-CEM leukemia
[9] = system: MOLT-4 leukemia
[10] = system: SR leukemia
[11] = system: RPMI-8226 leukemia
[12] = system: OVCAR-8 ovarian
[13] = system: OVCAR-5 ovarian
[14] = system: OVCAR-4 ovarian
[15] = system: SK-OV-3 ovarian
[16] = system: IGROV1 ovarian
[17] = system: OVCAR-3 ovarian
[18] = system: HS 578T breast
[19] = system: NCI/ADR-RES ovarian
[20] = system: TK-10 renal

Measured: growth

COc1ccc(C2CC(c3cccc(OCCCCOc4cccc(C5=NOC(c6ccc(OC)cc6)C5)c4)c3)=NO2)cc1 (centres undefined)
active: [11] -21.9%
inactive: [1] 103% | [2] 102% | [3] 95.3% | [4] 79% | [5] 104% | [6] 89% | [7] 111% | [8] 72.8% | [9] 92.2% | [10] 29.9% | [12] 93.5% | [13] 111% | [14] 90.3% | [15] 106% | [16] 89.6% | [17] 96.2% | [18] 109% | [19] 107%

Cc1ncn(-c2ccc(/C=N/Nc3ccnc4cc(Cl)ccc34)cc2)c1C
inactive: [2] 99.8% | [7] 86.5% | [13] 102% | [15] 102% | [16] 61.7%
active: [1] -17.3% | [3] -55.8% | [4] -66.9% | [5] -91.1% | [6] -48.9% | [8] 3.17% | [9] 1.04% | [10] -21.3% | [11] -27.2% | [12] -57.5% | [14] -68.3% | [18] -16.1% | [19] 8.02%

O=C(N/N=C\c1ccc([N+](=O)[O-])cc1)c1ccc2nc(-c3ccc(Br)cc3)[nH]c2c1
inactive: [1] 51.9% | [2] 45.4% | [3] 16.9% | [4] 41.6% | [5] 34.1% | [6] 34.8% | [7] 21.4% | [8] 10.6% | [12] 13.5% | [13] 44.8% | [14] 21.3% | [15] 45% | [16] 18% | [18] 23.2% | [19] 71.4%
active: [9] 5.71% | [10] -3.17% | [11] 6.03%

Cc1ccc(S(=O)(=O)NCCCNc2nccc(-c3[nH]c(-c4ccccc4)nc3-c3ccc(F)c(O)c3)n2)cc1
inactive: [1] 24.8% | [2] 94.9% | [3] 99.2% | [4] 115% | [20] 134% | [5] 85.8% | [7] 76.3% | [8] 39.7% | [10] 33.8% | [11] 53.7% | [12] 86.7% | [13] 143% | [14] 107% | [15] 117% | [16] 99% | [17] 132% | [18] 99.6% | [19] 104%

C#C[C@]1(O)CC[C@H]2[C@@H]3CC=C4c5sc(Nc6ccc(C)cn6)nc5CC[C@]4(C)[C@H]3CC[C@@]21C
active: [1] -25.1% | [2] -21.7% | [4] -63.7% | [6] -74.1% | [7] -26.5% | [9] -42.3% | [10] -15% | [11] -32% | [15] -44.8% | [18] -11.9%
inactive: [3] 45.9% | [5] 17.4% | [8] 10.6% | [12] 25.3% | [13] 22.2% | [14] 42.8% | [16] 29.4% | [17] 34% | [19] 20.3%

C#CCOc1ccc(/C=N/Nc2nc(-c3ccc(OC)cc3)cs2)cc1
inactive: [1] 95.8% | [2] 62.8% | [3] 78.3% | [4] 66.8% | [5] 84.2% | [6] 66.3% | [7] 63% | [8] 76.1% | [9] 73.7% | [10] 47% | [11] 53.3% | [12] 84.9% | [13] 104% | [14] 53.1% | [15] 99.6% | [16] 96.6% | [18] 94% | [19] 89.6%

Cc1cc(C)cc(NC2=C(Cl)C(=O)c3nc(C)ccc3C2=O)c1
inactive: [1] 85.5% | [2] 55.1% | [6] 89.6% | [7] 88.3% | [9] 24.6% | [10] 41% | [12] 73.1% | [13] 92.7% | [15] 107% | [18] 11.1% | [19] 65.6%
active: [3] 8.28% | [4] 0.909% | [5] 2.41% | [8] 7.91% | [11] -15.1% | [14] -5.74% | [16] -62.1% | [17] -0.41%

CCc1cc2c(cc1Cl)nc1c(=O)[nH]c(=O)nc-1n2CCOCC(C)(C)C
inactive: [1] 96.6% | [2] 71.2% | [3] 79.8% | [4] 44.3% | [5] 65.7% | [6] 70.8% | [7] 87.6% | [8] 89.6% | [9] 69.2% | [10] 35.8% | [11] 68.5% | [12] 72.2% | [13] 119% | [14] 52.5% | [15] 110% | [16] 60.3% | [18] 101% | [19] 79.2%

COc1ccc2sc(NC(=O)CCCCCCNC(=O)C(O)(O)C(F)(F)F)nc2c1
inactive: [2] 23.3% | [3] 10.5% | [8] 24.6% | [9] 13% | [10] 12.5% | [11] 14.6% | [14] 27.7% | [18] 19.1%
active: [1] -17.5% | [4] -13.7% | [5] -26.8% | [6] -16.3% | [7] -35.2% | [12] 2.54% | [13] -0.588% | [15] -26.6% | [16] 0.233% | [17] -23.9% | [19] 5.2%

N#C/C(=C\c1ccc(-c2ccc(Cl)cc2)o1)C(=O)Nc1ncc(Cc2ccc(Br)cc2)s1
inactive: [1] 83.1% | [2] 19.6% | [4] 52.9% | [8] 34.8% | [9] 55.8% | [10] 16.8% | [11] 64.1% | [13] 42.4% | [15] 70.3%
active: [3] -29.9% | [5] -34.6% | [7] -25.5% | [12] 6.49% | [14] -26.7% | [16] 7.06% | [18] -2.91% | [19] 8.56%

Cn1c(SCC(=O)c2ccco2)nc2ccccc2c1=O
inactive: [1] 106% | [2] 55.2% | [3] 105% | [4] 68.7% | [5] 101% | [6] 74.7% | [7] 144% | [8] 98.8% | [9] 96% | [10] 91.5% | [11] 93.4% | [12] 101% | [13] 111% | [14] 95.5% | [15] 107% | [16] 86.1% | [17] 107% | [18] 104% | [19] 105%

O=S(=O)(Oc1ccc(-c2cn3ccsc3n2)cc1)c1cccc(C(F)(F)F)c1
inactive: [1] 101% | [2] 94.3% | [3] 104% | [4] 93.1% | [5] 98.4% | [6] 89.9% | [7] 86.8% | [8] 100% | [9] 97.6% | [10] 95.2% | [11] 97.5% | [12] 101% | [13] 107% | [14] 96.5% | [15] 108% | [16] 107% | [18] 102% | [19] 108%

COc1ccc(N2CCN(C3=C(Cl)C(=O)c4ncccc4C3=O)CC2)cc1
active: [5] -18.7% | [8] 6.79% | [9] 4.55% | [10] 0.311%
inactive: [1] 95.1% | [2] 99.9% | [3] 84.7% | [4] 19.2% | [6] 32.3% | [7] 103% | [11] 23.2% | [12] 74.8% | [13] 112% | [14] 48.2% | [15] 81% | [16] 80.7% | [18] 70.2% | [19] 86.6%

CC[C@]12C=CCN3CC[C@]4(C(=C(C(=O)OC)C1)Nc1cc5c(cc14)[C@@H]1[C@H](O5)[C@@H](O)[C@@]4(CC)CC(C(=O)OC)=C5Nc6cc(O)ccc6[C@@]56CCN1C46)C32 (some centres undefined)
active: [4] 4.9% | [5] -14.3% | [6] -7.67% | [7] -71.8% | [8] 6.81% | [9] 8.51% | [10] 5.68% | [11] -10.2% | [16] -2.81% | [18] -7% | [19] 2.99%
inactive: [1] 16.1% | [2] 16.3% | [3] 13.8% | [12] 19.4% | [13] 20.7% | [14] 15.4% | [15] 24.1%

CC1(C)CC[C@]2(C(=O)O)CC[C@]3(C)C(=CC[C@@H]4[C@@]5(C)CC[C@H](NOCCCN)C(C)(C)[C@@H]5CC[C@]43C)[C@@H]2C1
inactive: [1] 93.3% | [2] 83.9% | [3] 83.5% | [4] 71.4% | [5] 97.8% | [6] 93.7% | [7] 110% | [8] 66.4% | [9] 75.3% | [11] 34.7% | [12] 95.2% | [13] 100% | [14] 95.2% | [15] 95.8% | [16] 99.3% | [17] 95.6% | [18] 87.1% | [19] 99.4%
active: [10] -8%

O=C(CSc1nc2ccccc2c(=O)n1-c1ccccc1)N/N=C/c1ccc(Oc2ccc(Br)cc2)cc1
inactive: [1] 93% | [2] 60.7% | [3] 40.7% | [4] 91.5% | [5] 91.4% | [6] 70.8% | [7] 82.3% | [8] 56.9% | [9] 55.5% | [10] 73.4% | [11] 68.3% | [12] 63.3% | [13] 94% | [14] 81.7% | [15] 84.5% | [16] 65.6% | [17] 117% | [18] 60.8% | [19] 55.2%
